Hit rate of the full screen: of about 290,000 compounds, about 4,200 (1.4%) were called active. Shown is part of a subset that was picked to be rich in actives. Values without a mark were called inactive.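 How the source made its calls: active means binding response more than 3 SD above or below the average of its plate-row segment, actives on both sides; inconclusive means wells at one plate position flagged as instrument error; inactive means the rest.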
Each compound was assayed against Mitogen-activated protein kinase kinase kinase 3 (Homo sapiens) (UniProt Q99759) (assay: compounds raising or lowering MEK5 association with MEKK3 PB1 – biochemical, wildtype MEKK3, multiplex bead flow cytometry, Alexa488-MEK5, primary screen (AID 1529;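 further: Alexa488 bead fluorescence after subtracting the streptavidin-only scavenger bead signal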)). Details: bead-based flow cytometry, Alexa488-MEK5 binding to MEKK3; at 10 µM; actives lie on both sides; 0 = blocked by unlabeled MEK5, 100 = vehicle.
Chain of Mitogen-activated protein kinase kinase kinase 3 (Homo sapiens) (Q99759 whole entry, looked up): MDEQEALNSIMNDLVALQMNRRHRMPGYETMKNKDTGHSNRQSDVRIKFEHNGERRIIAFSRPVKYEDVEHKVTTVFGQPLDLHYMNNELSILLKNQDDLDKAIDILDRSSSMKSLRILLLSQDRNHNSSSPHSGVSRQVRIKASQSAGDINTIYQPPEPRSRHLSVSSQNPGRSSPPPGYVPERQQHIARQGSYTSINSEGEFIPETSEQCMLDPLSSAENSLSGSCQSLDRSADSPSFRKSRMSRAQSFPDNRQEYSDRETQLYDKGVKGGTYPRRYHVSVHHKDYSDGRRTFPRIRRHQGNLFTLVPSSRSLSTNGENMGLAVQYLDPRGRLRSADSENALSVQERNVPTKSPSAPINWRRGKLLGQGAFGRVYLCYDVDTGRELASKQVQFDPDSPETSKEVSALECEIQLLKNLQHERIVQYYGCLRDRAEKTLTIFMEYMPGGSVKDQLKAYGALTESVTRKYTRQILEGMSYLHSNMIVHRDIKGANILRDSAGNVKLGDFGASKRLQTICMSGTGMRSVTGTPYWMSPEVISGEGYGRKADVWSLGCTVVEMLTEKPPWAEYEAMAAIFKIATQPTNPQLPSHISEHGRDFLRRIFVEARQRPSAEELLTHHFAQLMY

In the case of O=C1Nc2ccc(Br)cc2/C1=N/N=C/C1=C(N2CCOCC2)C(=C\c2ccccc2)/CC1, the binding response (% of control) is reported as 45% [inhibitor] (active).
In the case of O=c1[nH]c(=S)[nH]c2[nH]c(=S)[nH]c12, the binding response (% of control) is reported as 48% [inhibitor] (active).
COc1ccc(CCn2c(NN=C3CCCC3)nc3c2c(=O)[nH]c(=O)n3C)cc1 was tested, and the binding response (% of control) was 44% [inhibitor] (active).
In the case of O=C(O)C1CCN(c2ccc([N+](=O)[O-])cc2[N+](=O)[O-])CC1, the binding response (% of control) is reported as 49% [inhibitor] (active).
COc1cccc(NC(=S)NCCCN2CCOCC2)c1 was tested, and the binding response (% of control) was 140% (active).
COc1cccc(NC(=S)NCc2ccccn2)c1 was tested, and the binding response (% of control) was 143% (active).
For COc1ccc2nc(Nc3nc4cc5c(cc4s3)OCCO5)sc2c1, the binding response (% of control) was 137% (active).
In the case of COc1cc(-c2nc(-c3ccncc3)no2)cc(OC)c1OC, the binding response (% of control) is reported as 1% [inhibitor] (active).
For Cc1cccc(CSc2nnc(C)c(=O)n2N)c1, the binding response (% of control) was 128% (active).
With COCCN1C=C2C(=O)C(C)(OC(=O)C3CCCC3)C(=O)C=C2C=C1c1ccsc1 (configuration not stated) the binding response (% of control) was 133% (active).
Cc1cc(C(=O)OCC(=O)N2c3ccccc3NC(=O)C2(C)C)c(C)n1-c1ccccc1 was tested, and the binding response (% of control) was 130% (active).
With CCn1c(NC(=O)c2ccccc2)c(-c2cccs2)c(=O)c2ccccc21 the binding response (% of control) was 82% [inhibitor] (active).

First: COc1ccc(/C=N/N=C2/C(=O)Nc3ccccc32)cc1O
Second: COc1ccc(Cl)cc1-n1c(C)cc(C(=O)OCC(=O)N2CC(=O)Nc3ccccc32)c1C
The binding response (% of control) of the first is lower: 100% for the first, 105% for the second.

Compared with C(=N\N1CCN(c2ccccn2)CC1)/C1=C(N2CCOCC2)C(=C/c2ccccc2)/CC1, CN1CCC(CN)(N2CCN(c3ccccc3)CC2)CC1 is higher in binding response (% of control): 102% for the first, 106% for the second.

Compared with O=C1N[C@H](Cc2ccccc2)C(=O)N[C@H]1Cc1cn(S(=O)(=O)c2ccccc2)c2ccccc12, O=c1c2c(-c3ccccc3)ccnc2[nH]n1-c1ccccc1 is higher in binding response (% of control): 106% for the first, 109% for the second.

Going from CCOC(=O)COn1c(=O)c(-c2ccc(OCC)cc2)[n+]([O-])c2ccccc21 to COc1ccc(CNc2nc3c(c(=O)[nH]c(=O)n3C)n2Cc2ccccc2)cc1, the binding response (% of control) falls from 109% to 104%.

First: CCOc1ccccc1CNS(=O)(=O)c1cc(-c2cc(C)no2)ccc1C
Second: COc1ccccc1CCNS(=O)(=O)c1cn(C)nc1C
The binding response (% of control) of the first is lower: 96% for the first, 104% for the second.

Compared with COC(=O)c1ccc(N2CCOCC2)c(NC(=O)c2ccc(Br)o2)c1, CCCCc1ccc(NC(=S)NCCCN2CCOCC2)cc1 is lower in binding response (% of control): 101% for the first, 93% for the second.

Going from Cc1c(C)c(C)c2[nH]c(=S)[nH]c2c1C to Cc1ccc(-c2nc(-c3ccncc3)no2)c(C)c1, the binding response (% of control) rises from 101% to 102%.

Going from COc1ccc(CCn2c(NCCCN3CCOCC3)nc3c2c(=O)[nH]c(=O)n3C)cc1 to Cc1cc(C)cc(NC(=S)NCCCN2CCOCC2)c1, the binding response (% of control) rises from 101% to 117%.

Going from COc1ccc(CCNC(=O)CSCc2ccc(Br)cc2)cc1OC to COc1ccc(CCNc2nc3ccc(C)cc3n3cnnc23)cc1OC, the binding response (% of control) falls from 104% to 102%.

Going from CCCc1nn(C)c2c(=O)[nH]c(-c3cc(S(N)(=O)=O)ccc3OCC)nc12 to CCNC(=O)Nc1ccc(S(=O)(=O)Nc2cnc(C)nc2C)cc1, the binding response (% of control) falls from 103% to 101%.

First: CCOC(=O)C1CCN(c2ccc(C(=O)O)cc2[N+](=O)[O-])CC1
Second: CC1CCN(c2ccc([N+](=O)[O-])cc2C(N)=O)CC1
The binding response (% of control) of the first is higher: 103% for the first, 100% for the second.

Going from CC(C)CNS(=O)(=O)c1ccc(CCC(=O)NCc2ccc(Cl)cc2)cc1 to O=C(NCCN1CCN(C(=O)c2cccc([N+](=O)[O-])c2)CC1)C(=O)NCc1ccc(Cl)cc1, the binding response (% of control) rises from 96% to 105%.

First: O=C(Nc1ccc(S(=O)(=O)Nc2ccccn2)cc1)c1ccccc1
Second: Cc1ccnc(NS(=O)(=O)c2ccc(NC(=O)c3oc4ccccc4c3C)cc2)n1
The binding response (% of control) of the first is lower: 97% for the first, 102% for the second.

Going from COc1cccc(NC(=S)N(Cc2ccc(C)cc2)Cc2ccccn2)c1 to COc1cccc(NC(=S)NCc2ccco2)c1, the binding response (% of control) falls from 104% to 98%.

Compared with CCOC(=O)Cn1c(O)c(N=NC(=O)CNC(=O)Cc2ccccc2)c2ccccc21, CCn1c(=O)c2cc(C(=O)Nc3cccc(C(C)=O)c3)sc2c2ccccc21 is higher in binding response (% of control): 99% for the first, 106% for the second.

Going from COc1ccccc1CN1CC(C(=O)NCCc2cn[nH]c2)CCC1=O (configuration not stated) to COc1ccccc1CNC(=O)C1CCN(C(=O)[C@@H]2Cc3ccccc3CN2)CC1, the binding response (% of control) falls from 104% to 101%.

First: COc1ccc2nc(Nc3nc(-c4cc5ccccc5oc4=O)cs3)sc2c1
Second: COc1ccc2nc(Nc3nc(-c4ccncc4)cs3)sc2c1
The binding response (% of control) of the first is lower: 82% for the first, 104% for the second.

Going from CNC[C@H](CC1CCCCC1)NC[C@H](NCCC1CCCC1)[C@H](C)O to COC(=O)CCCC1=CC2=CC(=O)C(C)(OC(=O)c3cccs3)C(=O)C2=CN1CC1CC1 (configuration not stated), the binding response (% of control) falls from 102% to 93%.

First: COc1ccccc1Cc1nc(-c2ccc(C)cc2)no1
Second: COc1ccccc1C(=O)Nn1c(-c2cccs2)nc2ccccc2c1=O
The binding response (% of control) of the first is lower: 101% for the first, 111% for the second.

Compared with O=C(NCc1ccccc1)C1=C[C@@H](c2ccccc2)C[C@@H](OCCCCO)O1, O=C(/C=C/c1ccco1)NC(=S)Nc1ccccc1Br is higher in binding response (% of control): 101% for the first, 102% for the second.

First: O=C(CCNS(=O)(=O)c1cccs1)N1CCN(c2ccc(F)cc2)CC1
Second: COc1ccc(NC(=O)N2CCCC(C(=O)Nc3ccccc3OC)C2)cc1 (configuration not stated)
The binding response (% of control) of the first is higher: 102% for the first, 100% for the second.

Compared with O=C(Cn1cc(/C=N/NC(=O)c2cccc(C(F)(F)F)c2)c2ccccc21)Nc1ccc(F)cc1, CCNc1ccc(C(=O)OCC(=O)N2c3ccccc3NC(=O)C2(C)C)cc1[N+](=O)[O-] is lower in binding response (% of control): 103% for the first, 99% for the second.

First: O=C(NCc1cccc(Cl)c1)C1CCN(c2nnc(N3CCCC3=O)s2)CC1
Second: Cc1nnc(SCc2cccc(Cl)c2)n(N)c1=O
The binding response (% of control) of the first is lower: 96% for the first, 98% for the second.

Compared with Cc1cccc(CSc2nc3c(c(=O)n2C)SCC3)c1, CC1(OC(=O)C2CCCC2)C(=O)C=C2C=C(c3ccc(C#N)cc3)OC=C2C1=O (configuration not stated) is lower in binding response (% of control): 100% for the first, 94% for the second.

First: CC1(C(=O)O)CCC(C(=O)Nc2ccc(Cl)c(Cl)c2)C1(C)C (configuration not stated)
Second: COc1ccc(C(=O)COC(=O)CNC(=O)c2cccs2)cc1Br
The binding response (% of control) of the first is higher: 103% for the first, 99% for the second.
